Results published in PubChem BioAssay (NCI).
This is part of a sample that, as a whole, favours compounds with a hit. Of some 79,000 tested, about 15% had one in any assay. A number with no mark means an inactive call. Calls of active or inactive are those of the source. Rule as the data show it: active = growth inhibition above about 70%; inactive = the rest.

Legend:
[1] = NCI Yeast Anticancer Drug Screen. Data for the rad50 strain (AID 155);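 also: 0% = growth of vehicle-only cultures of the same strain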; conditions: S. cerevisiae rad50 strain growth inhibition; at 50.0 µM; active compounds read high
Summary of the method: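 Vehicle-treated cultures provide the reference for the growth inhibition reported for compound-exposed, repair-deficient yeast.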

[2] = NCI Yeast Anticancer Drug Screen. Data for the mec2-1 strain (AID 157); conditions: S. cerevisiae mec2-1 strain, at 50.0 µM, active compounds read high
Summary of the method: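 mec2-1 yeast strain, carrying an alteration in DNA damage repair or cell cycle control, was exposed to compounds; growth inhibition was measured relative to vehicle-treated controls.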

[3] = NCI Yeast Anticancer Drug Screen. Data for the sgs1 mgt1 strain (AID 161);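 also: 0% = growth of cultures given vehicle only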; conditions: S. cerevisiae sgs1 mgt1 strain, at 50.0 µM, active compounds read high
Summary of the method: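 Yeast cells carrying a defined DNA-repair defect were exposed to test compounds. Growth inhibition was measured relative to vehicle-treated controls.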

[4] = NCI Yeast Anticancer Drug Screen. Data for the cln2 rad14 strain (AID 165);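 also: 0% = growth equal to vehicle treated cultures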; conditions: S. cerevisiae cln2 rad14 strain, at 50.0 µM, active compounds read high
Summary of the method: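 Yeast carrying cln2 and rad14 alterations (cell cycle control and DNA damage repair) were exposed to compounds. Growth inhibition was measured against vehicle-treated controls.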

[5] = NCI Yeast Anticancer Drug Screen. Data for the bub3 strain (AID 167); conditions: S. cerevisiae bub3 mutant strain, at 50.0 µM, active compounds read high
Summary of the method: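 Mutant yeast screening strain plus compound; vehicle-treated cultures serve as the 0% inhibition reference.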

[6] = NCI Yeast Anticancer Drug Screen. Data for the mlh1 rad18 strain (AID 175); conditions: S. cerevisiae mlh1 rad18 strain growth inhibition; at 50.0 µM; active compounds read high
Summary of the method: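 Growth inhibition of the yeast strain was measured after compound exposure and expressed relative to vehicle-treated controls. The strain carries defined defects in DNA damage repair.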

| Structure (SMILES) | growth inhibition [1] | growth inhibition [2] | growth inhibition [3] | growth inhibition [4] | growth inhibition [5] | growth inhibition [6] |
| --- | --- | --- | --- | --- | --- | --- |
| COc1cccc(C(=O)O)c1OC | 11.2% | 14.4% | 6.55% | 3.75% | -5.35% | 0% |
| Oc1cc2ccccc2c(-c2c(O)c(O)cc3ccccc23)c1O | 89.5% (active) | 85% (active) | 83.7% (active) | 83.6% (active) | 87% (active) | 91.7% (active) |
| C/C=C/C1OCC(CC)C(CCC)O1 (stereo not given) | 36% | 11.2% | 1.85% | -36.8% | -17.9% | -1.15% |
| CC1(C)OC(=O)CC1=O | 4.6% | -2.45% | 0.55% | 3.65% | 1.8% | -3.2% |
| Cc1ccc2[nH]c3ccccc3c2c1 | 26.1% | 14.6% | 22.9% | -14.8% | 15% | 31.1% |
| COc1ccc(-c2csc(NC(=O)Nc3nc(-c4ccc(OC)cc4)cs3)n2)cc1 | 4.25% | -0.95% | 0.7% | -8.35% | 7.7% | 1.4% |
| OCC1OC(n2ccc3c2ncn2ncnc32)C(O)C1O (stereo not given) | -20.7% | 3.45% | -10.4% | -15.3% | -37.6% | -47.8% |
| OCC1CCC(O)C(CO)N1 (stereo not given) | -6.65% | -29.6% | -22.7% | 8.85% | -16.2% | -15.8% |
| CC(=O)c1ccc(C)cc1 | -1.75% | 6.1% | -28.8% | -2.8% | -36% | -11.6% |
| CC(=O)Nc1ccc(O)c(C)c1 | 10.8% | 3.35% | -25.8% | -21.8% | -14.8% | -1.1% |
| OCCOc1ccc(-c2cc(-c3ccccn3)nc(-c3ccccn3)c2)cc1 | 57.6% | 46.3% | 43% | 44.5% | 46.7% | 77.4% (active) |
| O=[n+]1ccn([O-])c2ccccc21 | 11.3% | 8.45% | 9.05% | -52.2% | -8.1% | 20.6% |
| O=C(CCl)Oc1ccc([N+](=O)[O-])cc1 | 20.8% | 21.9% | 23.8% | 11.7% | 19.8% | 26.6% |
| CCCc1cccc(CCC)c1NC(=O)Nc1cc(Cl)cc(Cl)c1 | 37.5% | 19.9% | 47.5% | 37% | 44% | 23.6% |
| N#C/C(=C\c1ccc2c(c1)OCO2)c1ccccc1 | 10.4% | -0.7% | 3.15% | 10.2% | 1.95% | 24.1% |
| O=c1cc(C(F)(F)F)[nH]c(=S)[nH]1 | -21.9% | -5.05% | -15.8% | -20.9% | -24.8% | -26.2% |
| C=C1C(=O)C2CCN1CC2 | 1.05% | -15.8% | -15.8% | 2.95% | -18.1% | -21.2% |
| Cc1cc(NC(=O)c2ccccc2)c(Cl)cc1N | -26.4% | -33.9% | -11.9% | -13.4% | -21% | -7.95% |
| O=CNCCc1ccccc1 | 7.25% | -9.05% | 6.85% | 5% | 6.3% | 2.35% |
| Cc1cc(CO)c(O)c(CO)c1 | 8.15% | -10.4% | 0.1% | -5.05% | -10.5% | 0.85% |
| Cc1cc(Cc2ccccc2)c(O)c(Cc2ccccc2)c1 | 50.1% | 3.3% | 32% | 38% | 12.3% | 42.7% |
| O=C(O)Cc1ccccn1 | -29.4% | -49.1% | -1.75% | 14.1% | -28.8% | -2.25% |
| Oc1cccc(CNC2CCCCC2)c1 | 3.5% | 0.25% | -0.6% | 10.2% | -22.4% | 9.15% |

| Structure (SMILES) | growth inhibition [1] | growth inhibition [2] | growth inhibition [3] | growth inhibition [4] | growth inhibition [5] | growth inhibition [6] |
| --- | --- | --- | --- | --- | --- | --- |
| COc1cc(-c2ccc(NC(=O)CC(C)=O)c(OC)c2)ccc1NC(=O)CC(C)=O | -17.8% | -26.6% | -3.35% | -5.3% | 5.95% | -14% |
| C=CC1=NC(C)(C)CC(C)O1 (stereo not given) | 8% | -15.2% | 9.75% | 25.4% | 11.5% | 9.75% |
| O=C1NC(=O)/C(=C\c2ccncc2)N1 | 28.9% | -7.8% | -0.3% | 9.3% | -19.8% | -56.5% |
| CC1(c2ccccc2)CO1 (stereo not given) | -2.8% | -21.4% | -7.85% | -11.1% | -14.9% | 4.3% |
| Cc1ccccc1CC(N)C(=O)O (stereo not given) | 2.95% | 10.7% | 2.7% | -15.2% | 8.85% | 1.85% |
| C/C(=N\O)c1ccccn1 | -7.6% | -16.4% | -17.9% | 1.15% | -8.85% | 1.45% |
| CCN(C(C)=O)c1ccc([N+](=O)[O-])cc1 | -11.9% | -1.65% | 2% | -41.8% | 3.05% | -13.7% |
| C[n+]1cc2cc3c(cc2c2ccccc21)OCO3 | 23.5% | 35% | 30% | 13.1% | 26.9% | 39.5% |
| CC(=O)NC(O)C(Cl)Cl (stereo not given) | -14.7% | -6.05% | -6.95% | -23.3% | -5.7% | -14.2% |
| COc1ccc(C)cc1NC(=O)SC(C)C | -9.75% | -18.9% | 9.4% | -5.2% | 18.4% | 6.1% |
| CCCC(OC(C)=O)c1ccc2c(c1)OCO2 (stereo not given) | 26.4% | 27.5% | 17.3% | -12% | 20.9% | 29.2% |
| N#C/C(=C\NC(=S)N=Nc1c(O)[nH]c2ccccc12)c1nc2ccccc2s1 | 10.1% | 2.3% | 29.1% | -10.1% | 17.9% | 14.5% |
| ON1CCCC1 | -1.35% | -4.15% | -8.9% | -6.6% | 6.4% | 1.5% |
| O=C1NC(=O)C(c2ccccc2)O1 (stereo not given) | -3.9% | -12.1% | 1.15% | 14.7% | 18.8% | 10.8% |
| COc1ccc(Nc2cc(Cl)ccc2C(=O)O)cn1 | 4.25% | 0.6% | -6.95% | 17.9% | 5.3% | -4.55% |
| c1ccc(Oc2c3ccccc3nc3ccccc23)cc1 | 2.75% | -18.4% | -13.2% | 4.25% | -5.7% | 87.9% (active) |
| Nc1cc2ccccc2c(O)c1O | 32.1% | 35% | 39.1% | 20.7% | 38% | 14.2% |
| COc1ccc(C(=O)/C(=N/Nc2ccccc2)c2ccc(OC)cc2)cc1 | -3.45% | -13.8% | -1.25% | 2% | 1.8% | 30.8% |
| COC(=O)c1cccc([N+](=O)[O-])c1 | -11.3% | -5.7% | -4.7% | -31.3% | -0.4% | -9.9% |
| O=C(O)Cc1ccc(Cl)cc1 | 22.2% | -15.3% | 29% | 3.65% | -25.2% | 0% |
| NNC(=O)CCCCl | -10.5% | -15.7% | -11.5% | 2.75% | -21.3% | -0.2% |
| C1C[S+]2CC[S+]1CC2 | 3.5% | 28.9% | 24.3% | -5.95% | 19.2% | 28.2% |
